The values that follow come from PubChem BioAssay (NCATS).

Inconclusive results are not listed. Unmarked numbers belong to inactive results. Calls of active or inactive are those of the source. The call rests on the fitted dose curve; in most records, active means well fitted curve in the direction sought with a large enough effect; inconclusive means small, poorly fitted or top-dose-only effect, or another doubt; inactive means no such curve, though single readings can be large; an effect the other way counts as inactive or inconclusive. Square brackets hold non-standard residues; d marks the D form. Peptide text beside a SMILES is read from it. ξ: configuration not given here. ξL = CC(C)CC(N)C(=O)O
Potency means the concentration at half of the fitted maximal effect.

Nuclear receptor subfamily 1 group I member 3 (Homo sapiens), sequence (Q14994 whole entry, looked up): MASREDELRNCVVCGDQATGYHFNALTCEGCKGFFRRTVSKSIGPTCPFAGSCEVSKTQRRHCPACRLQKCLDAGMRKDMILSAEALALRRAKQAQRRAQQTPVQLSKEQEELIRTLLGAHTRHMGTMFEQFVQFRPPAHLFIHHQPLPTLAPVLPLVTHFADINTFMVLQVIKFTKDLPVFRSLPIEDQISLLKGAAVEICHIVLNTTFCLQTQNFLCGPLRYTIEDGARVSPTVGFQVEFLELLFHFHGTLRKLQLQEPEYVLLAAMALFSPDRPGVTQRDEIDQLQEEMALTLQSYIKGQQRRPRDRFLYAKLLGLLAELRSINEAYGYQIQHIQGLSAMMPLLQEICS

The target in one assay is Nuclear receptor subfamily 1 group I member 3 (Homo sapiens) (UniProt Q14994). Put plainly: qHTS for Constitutive Androstane Receptor (CAR) Antagonist screened against the NCATS CANVASS Library (AID 1347372).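 On activity change, negative = inhibition: cells stimulated with 50 nM CITCO agonist so inhibition reflects antagonism; on the % scale 0 is the no-effect control and ±100 the full control effect.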 The settings on record: HepG2-hCAR-CYP2B6 luciferase, CITCO-stimulated antagonist mode; series mostly up to 46.1 µM; activity change, negative = inhibition: at the top concentration. In a few lines:
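Antagonist mode: compound added alongside 50 nM CITCO to HepG2-hCAR-CYP2B6 reporter cells, 24hr at 37C. Viability by CellTiter-Fluor fluorescence, then CAR-driven luciferase by ONE-Glo luminescence.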
Turning to `O[C@H]1C=C2[C@H]3CN(Cc4cc5c(cc43)OCO5)[C@H]2C[C@@H]1O`, the Potency was 13.2 µM (active).

For `CC[C@@H](c1cc(OC)c(OC)cc1OC)[C@H](C)[C@@H](/C(C)=C/c1cc(OC)c(OC)cc1OC)c1cc(OC)c(OC)cc1OC`, the Potency result is “inactive”.

For `CC[C@@H](C)[C@H]1NC(=O)C(CC(C)C)NC(=O)[C@@H](CC(C)C)NC(=O)[C@H](Cc2c[nH]c3ccccc23)NC(=O)CNC(=O)[C@@H](CC(N)=O)NC1=O` (stereo partly drawn) (cyclo(GW[dL][ξL][dI][dN])), the “activity change, negative = inhibition” value was -12.5%.

Regarding `CN1CCc2cc3c(c4c2C1(C)C(=O)c1cc(O)ccc1-4)OCO3` (configuration not stated), the “activity change, negative = inhibition” value was -31.9%.

For the molecule `COc1cc2c(cc1OC)[C@@H](c1ccc3c(c1)OCO3)C(C)[C@@H](C)C2=O` (some centres not stated), the “activity change, negative = inhibition” value was 121%.

As for `CC(C)[C@@H]1CC(=O)c2coc3c2[C@H]1C[C@@H](C)C3=O`, the “activity change, negative = inhibition” value is 12.7%.

In the case of `COc1cc2oc3ccccc3c(=O)c2cc1OC`, the “activity change, negative = inhibition” value is 527% [at 91.4 µM].

`COC(=O)[C@@]1(C)CCC[C@]2(C)c3cc(OC)ccc3CC[C@@H]12`: the “activity change, negative = inhibition” value was 33.4%.

In the case of `COc1cc2ccc(=O)oc2c(O)c1O[C@@H]1O[C@H](CO)[C@@H](O)[C@H](O)[C@H]1O`, the “activity change, negative = inhibition” value was 12.9% [at 27.5 µM].

For the molecule `CC[C@H]1[C@@H](C)[C@@H](c2cc(OC)c(OC)cc2OC)[C@H](C)[C@@H](c2cc(OC)c(OC)cc2OC)[C@@]12C=C(OC)C(=O)C=C2OC`, the “activity change, negative = inhibition” value is 148%.

For the molecule `O=C1CCC(=O)N(O)CCCCCNC(=O)CCC(=O)N(O)CCCCCNC(=O)CCC(=O)N(O)CCCCCN1`, the “activity change, negative = inhibition” value is -9.2%.

With `C=C1C[C@H]2O[C@@H]3[C@@H]4[C@H](CC[C@@](C)(O)[C@@H]42)[C@H](C)COC3(C)[C@@H](OC(=O)CCCCCCC)C[C@H]1O` (some centres not stated), the “activity change, negative = inhibition” value was -6.02%.

Turning to `CC1=C(C)C(=O)OC(C(C)C2(O)CCC3C4C5OC5C5(O)CC=CC(=O)C5(C)C4CCC32C)C1` (configuration not stated), the “activity change, negative = inhibition” value was 135%.

With `C[C@H](CCC(O)C(C)(O)CO)[C@@]1(O)CC[C@@]2(C)C3=C(CC[C@@]21C)[C@@]1(C)CCC(OC(=O)CCC(=O)O)C(C)(C)[C@@H]1CC3` (some centres not stated), the “activity change, negative = inhibition” value is 1.59%.

As for `COc1cc(C2C3=C(Cc4cc5c(cc42)OCO5)C(=O)OC3)cc(OC)c1OC` (configuration not stated), the Potency was 0.117 µM (active).

For the molecule `CO[C@@H]1[C@H](O)[C@@H](C)O[C@@H](OC[C@@H]2C(C)OC(=O)/C=C/[C@H](C)C(O[C@@H]3O[C@H](C)CC4(OC(=O)O[C@@H]4C)C3O)[C@@H](C)CC(C)C(=O)/C=C/[C@H]3OC23)[C@@H]1OC` (some centres not stated), the Potency was 20.9 µM (active).

With `COc1ccc([C@@H]2c3cc4c(cc3C(=O)[C@H](C)C2C)OCO4)cc1OC` (some centres not stated), the “activity change, negative = inhibition” value was 4.01%.

In the case of `C/C(=C\[C@H](C)C(=O)C[C@H](O)CC1CC(=O)NC(=O)C1)[C@@H]1OC(=O)CCCC/C=C/[C@@H](O)C[C@@H]1C`, the Potency is 14.8 µM (active).

On to `CC1=C[C@H]2[C@H]3C(=O)C(c4ccc(O)cc4)=C[C@@]3(c3ccc(O)cc3)[C@@H]1C(=O)[C@]2(C)O`, for which the Potency is 0.933 µM (active).

Regarding `C=C1C(=O)O[C@H]2[C@H]1CCC(C)=C1CC[C@@](C)(O)[C@@H]12`, the “activity change, negative = inhibition” value is -109%.

Turning to `C/C(=C\[C@H](C)C(=O)/C=C/CC1CC(=O)NC(=O)C1)[C@@H]1OC(=O)CCCC/C=C/[C@H](O)[C@@H](O)[C@@H]1C`, the “activity change, negative = inhibition” value is 23.6%.

`C[C@H](c1cnc(N)[nH]1)c1ccc(O)c2[nH]cc(-c3cnc(-c4c[nH]c5ccccc45)c(=O)[nH]3)c12`: the “activity change, negative = inhibition” value is 32.8%.

Regarding `COc1ccc([C@@H]2c3cc4c(cc3C[C@H](C)C2C)OCO4)cc1OC` (some centres not stated), the “activity change, negative = inhibition” value is 3.02%.

Regarding `CC[C@@H]1[C@H](C)[C@H](c2cc(OC)c(OC)cc2OC)[C@@H](C)[C@H](c2cc(OC)c(OC)cc2OC)[C@]12C=C(OC)C(=O)C=C2OC`, the “activity change, negative = inhibition” value is 125%.

As for `C[C@H]1CCC2(OC1)O[C@H]1C[C@H]3[C@@H]4CC(=O)[C@]5(O)C[C@H](O)CC[C@@]5(C)[C@H]4CC[C@@]3(C)[C@H]1[C@H]2C` (some centres not stated), the “activity change, negative = inhibition” value was 180%.

For `C/C1=C/[C@@H](C)[C@H](O)C/C=C/CC/C=C/C(=O)O[C@@H]1[C@H](C)C(=O)CCCC1CC(=O)NC(=O)C1`, the “activity change, negative = inhibition” value was -9.62%.

On to `C=C1C[C@H]2O[C@@H]3[C@@H]4[C@H](CC[C@@](C)(O)[C@@H]42)[C@H](C)COC3(C)[C@@H](OC(=O)CCCCCCC)CC1=O` (some centres not stated), for which the “activity change, negative = inhibition” value was 42.8%.

The next assay has the same target. Put plainly: qHTS for Constitutive Androstane Receptor (CAR) Agonist screened against the NCATS CANVASS Library (AID 1347373).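 Further: every well also contained 1.5 µM PK11195 alongside the test compound.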 On activation: 0% is about no effect. The following applies: HepG2-hCAR-CYP2B6 luciferase reporter, ONE-Glo luminescence; series mostly up to 46.1 µM; activation: at the top concentration. In a few lines: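 Cells were plated and allowed to attach for 4hr, then dosed with compound in an 11-point series alongside 1.5uM PK11195. After 24hr at 37C, viability was measured fluorometrically and CAR-driven CYP2B6 reporter luminescence was recorded.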
For `O[C@H]1C=C2[C@H]3CN(Cc4cc5c(cc43)OCO5)[C@H]2C[C@@H]1O`, the “activation” value was -10%.

Regarding `CC[C@@H](c1cc(OC)c(OC)cc1OC)[C@H](C)[C@@H](/C(C)=C/c1cc(OC)c(OC)cc1OC)c1cc(OC)c(OC)cc1OC`, the Potency result was “inactive”.

`C/C=C/c1cc2c(c(=O)o1)C(=O)[C@@H](O)[C@H](C)O2`: the “activation” value was -21.4%.

On to `CC[C@@H](C)[C@H]1NC(=O)C(CC(C)C)NC(=O)[C@@H](CC(C)C)NC(=O)[C@H](Cc2c[nH]c3ccccc23)NC(=O)CNC(=O)[C@@H](CC(N)=O)NC1=O` (stereo partly drawn) (cyclo(GW[dL][ξL][dI][dN])), for which the “activation” value is -6.93%.

Turning to `COc1cc2c(cc1OC)[C@@H](c1ccc3c(c1)OCO3)C(C)[C@@H](C)C2=O` (some centres not stated), the Potency was 9.33 µM (active).

Take `CC(C)[C@@H]1CC(=O)c2coc3c2[C@H]1C[C@@H](C)C3=O`: the “activation” value was 3.38%.

Take `COc1cc2oc3ccccc3c(=O)c2cc1OC`: the Potency was 38.2 µM (active).

As for `COc1cc2ccc(=O)oc2c(O)c1O[C@@H]1O[C@H](CO)[C@@H](O)[C@H](O)[C@H]1O`, the “activation” value is 5.25% [at 27.5 µM].

On to `CC[C@H]1[C@@H](C)[C@@H](c2cc(OC)c(OC)cc2OC)[C@H](C)[C@@H](c2cc(OC)c(OC)cc2OC)[C@@]12C=C(OC)C(=O)C=C2OC`, for which the “activation” value is 11.2%.

As to `O=C1CCC(=O)N(O)CCCCCNC(=O)CCC(=O)N(O)CCCCCNC(=O)CCC(=O)N(O)CCCCCN1`, the “activation” value was 1.13%.

As to `C=C1C[C@H]2O[C@@H]3[C@@H]4[C@H](CC[C@@](C)(O)[C@@H]42)[C@H](C)COC3(C)[C@@H](OC(=O)CCCCCCC)C[C@H]1O` (some centres not stated), the “activation” value is 1.08%.

For the molecule `C[C@H](CCC(O)C(C)(O)CO)[C@@]1(O)CC[C@@]2(C)C3=C(CC[C@@]21C)[C@@]1(C)CCC(OC(=O)CCC(=O)O)C(C)(C)[C@@H]1CC3` (some centres not stated), the “activation” value was 1.78%.

For the molecule `COc1cc(C2C3=C(Cc4cc5c(cc42)OCO5)C(=O)OC3)cc(OC)c1OC` (configuration not stated), the “activation” value is -20.5%.

Consider `CO[C@@H]1[C@H](O)[C@@H](C)O[C@@H](OC[C@@H]2C(C)OC(=O)/C=C/[C@H](C)C(O[C@@H]3O[C@H](C)CC4(OC(=O)O[C@@H]4C)C3O)[C@@H](C)CC(C)C(=O)/C=C/[C@H]3OC23)[C@@H]1OC` (some centres not stated), for which the “activation” value was -20.2%.

With `C=C[C@@](C)(O)CC[C@@H]1[C@@]2(C)CCCC(C)(C)[C@@H]2CC[C@@]1(C)O`, the “activation” value was 8.12%.

Turning to `COc1ccc([C@@H]2c3cc4c(cc3C(=O)[C@H](C)C2C)OCO4)cc1OC` (some centres not stated), the “activation” value is 9.37%.

`C/C(=C\[C@H](C)C(=O)C[C@H](O)CC1CC(=O)NC(=O)C1)[C@@H]1OC(=O)CCCC/C=C/[C@@H](O)C[C@@H]1C`: the “activation” value was -16.2%.

Turning to `CC1=C[C@H]2[C@H]3C(=O)C(c4ccc(O)cc4)=C[C@@]3(c3ccc(O)cc3)[C@@H]1C(=O)[C@]2(C)O`, the “activation” value is -18.1%.

Consider `C=C1C(=O)O[C@H]2[C@H]1CCC(C)=C1CC[C@@](C)(O)[C@@H]12`, for which the “activation” value was -23.5%.

`C/C(=C\[C@H](C)C(=O)/C=C/CC1CC(=O)NC(=O)C1)[C@@H]1OC(=O)CCCC/C=C/[C@H](O)[C@@H](O)[C@@H]1C`: the “activation” value is 5.71%.

For `C[C@H](c1cnc(N)[nH]1)c1ccc(O)c2[nH]cc(-c3cnc(-c4c[nH]c5ccccc45)c(=O)[nH]3)c12`, the “activation” value is 12.1%.

On to `COc1ccc([C@@H]2c3cc4c(cc3C[C@H](C)C2C)OCO4)cc1OC` (some centres not stated), for which the “activation” value was 24.2%.

Consider `CC[C@@H]1[C@H](C)[C@H](c2cc(OC)c(OC)cc2OC)[C@@H](C)[C@H](c2cc(OC)c(OC)cc2OC)[C@]12C=C(OC)C(=O)C=C2OC`, for which the “activation” value is 1.63%.

On to `C/C1=C/[C@@H](C)[C@H](O)C/C=C/CC/C=C/C(=O)O[C@@H]1[C@H](C)C(=O)CCCC1CC(=O)NC(=O)C1`, for which the “activation” value is -16.1%.

Take `C=C1C[C@H]2O[C@@H]3[C@@H]4[C@H](CC[C@@](C)(O)[C@@H]42)[C@H](C)COC3(C)[C@@H](OC(=O)CCCCCCC)CC1=O` (some centres not stated): the “activation” value is -9.5%.
